# Source: PubChem BioAssay (National Center for Advancing Translational Sciences (NCATS))
# IkB sig inh: IkB pathway inhibition in ABC-DLBCL cells; ABC-DLBCL IkBa-CBG/CBR dual luciferase ratio, 4 h; response scale: scaled: untreated 0%, proteasome inhibitor 100%; Potency, µM (titrated, usually from 57.1 µM), inactives show top-dose IkBa stabilization activation; 0.04% of 110,000 active; AID 445; active = well fitted curve in the direction sought with a large enough effect in the signal ratio, not every such curve was filed as active; inconclusive = small, poorly fitted or top-dose-only effect, or a change in a side signal; the % refers to the signal ratio;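 note: potency is the fitted concentration of half-maximal effect; the direction sought is a rising ratio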
#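 In this assay, an IκBα–CBG68 fusion accumulates when IKK-driven degradation is blocked; native CBR normalizes for cell number. OCI-Ly3 cells were treated 4 h with compound and doxycycline, then green and red light read after Chroma-Glo addition.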
# p53ts 32C kill: cytotoxicity in p53ts cells at permissive temperature; H1299-p53A138V at 32C, ATP luminescence viability, 24 h; 0.93% of 130,000 active; Potency, µM (top dose mostly 46.1 µM), for the others: at the top dose activity change, negative = cytotoxicity, actives largely listed as cytotoxic; AID 924;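 note: potency is the fitted concentration of half-maximal effect; 0% = DMSO and -100% = full killing by reference compound; nearly all actives have a fitted effect of over 55% in size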
#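 ATP-content luminescence (ATPlite) read-out after 24 h compound exposure at 32C in H1299-p53A138V cells (600/well). Tested up to 46 uM. Normalized to DMSO (0%) and 100 uM tamoxifen (100% killing); Hill-fit AC50.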
# p53ts 39C tox: p53ts cell cytotoxicity, nonpermissive temperature; H1299-p53A138V viability at 39C, ATP luminescence, 24 h; Potency, µM (doses to about 46.1 µM), without a hit: at the highest dose activity change, negative = cell killing, usual class: cytotoxic; 1.5% of 130,000 active; AID 902; note: potency is the fitted concentration of half-maximal effect; % is set by controls: 0 for no effect and ±100 for the full control effect; nearly all actives have a fitted effect of over 55% in size
# Peg3 imprint: induces erasure of genomic imprints in mouse ES cells. Potency, µM (titrated, usually from 60.7 µM), for inactives: at the highest dose activity change, positive = activation, most hits filed as activators. 0.02% of 110,000 active. AID 1948. mouse ES Peg3-LacZ reporter, beta-gal luminescence, 40 h; note: potency is the fitted concentration of half-maximal effect
#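 Imprint erasure is scored as LacZ activity from the silenced maternal Peg3 allele in feeder-free female ES cells cultured 40 h with LIF. Luminescence is normalized to in-plate negative controls and fitted to the Hill equation.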
# IMPase cell inh: IMPase inhibition in cells. inhibition (IP1 accumulation), % at 46.1 µM. P97697. CHO-M1 cells, IP1 accumulation, HTRF TR-FRET ratio. 120,000 tested, under 10 active. AID 901; active = well fitted curve in the direction sought with a large enough effect in the signal ratio, not every such curve was filed as active; inconclusive = small, poorly fitted or top-dose-only effect, or a change in a side signal; inactive = no such curve, though single readings can be large or run the other way; the % refers to the signal ratio;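 note: cells stimulated with carbachol in lithium chloride buffer; plate controls were DMSO basal wells for no effect and reference inhibitor wells for full effect; higher means more IMPase inhibition seen as more IP1 and lower FRET ratio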
#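 In this qHTS, compounds (final up to 46 uM) act on CHO-M1 cells that are then activated through the M1 receptor with carbachol, in pH 7.4 buffer containing 50 mM LiCl, for 30 min. IP1 accumulation is quantified by the IP-One immunoassay.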
# Luciferase inh: firefly luciferase inhibition. purified firefly luciferase, luminescence, 8 min. Potency, µM (titrated, usually from 57.1 µM), without a hit: at the top dose activity change, negative = inhibition, usual class: inhibitors. 2.2% of 72,000 active; note: potency is the fitted concentration of half-maximal effect; % is set by controls: 0 for no effect and ±100 for the full control effect; nearly all actives have a fitted effect of over 40% in size
# Target sequence (P08659 whole entry, looked up): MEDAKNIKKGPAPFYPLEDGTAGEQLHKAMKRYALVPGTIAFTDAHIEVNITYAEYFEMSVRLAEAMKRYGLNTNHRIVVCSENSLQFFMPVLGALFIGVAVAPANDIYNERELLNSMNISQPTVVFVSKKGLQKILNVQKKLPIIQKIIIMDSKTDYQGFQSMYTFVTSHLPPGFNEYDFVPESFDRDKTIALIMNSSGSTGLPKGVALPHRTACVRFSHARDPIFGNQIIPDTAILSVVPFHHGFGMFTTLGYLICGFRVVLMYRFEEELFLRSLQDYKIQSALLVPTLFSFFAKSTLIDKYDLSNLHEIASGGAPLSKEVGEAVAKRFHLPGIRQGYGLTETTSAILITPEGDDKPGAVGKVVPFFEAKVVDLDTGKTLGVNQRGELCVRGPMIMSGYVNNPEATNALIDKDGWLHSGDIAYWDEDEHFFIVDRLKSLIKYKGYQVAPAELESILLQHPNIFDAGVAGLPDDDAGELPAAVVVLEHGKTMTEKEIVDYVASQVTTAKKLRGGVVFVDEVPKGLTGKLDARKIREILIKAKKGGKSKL
#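 Compounds were tested as concentration series (qHTS) against purified P. pyralis luciferase with luciferin and 10 uM ATP in 50 mM imidazole pH 7.2, 50 mM KCl, 7 mM MgCl2, 0.01% Tween 20, 0.05% BSA. Luminescence was read after 8 min at ambient temperature.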
# An asterisk follows results filed as active; u = inconclusive; x = no result shown; ! = repeats disagree; [ ] = remark or other dose. This excerpt belongs to a sample that is enriched for hits. Unless noted, calls come from the whole dose curve; as a rule, active = well fitted curve in the direction sought with a large enough effect; inconclusive = small, poorly fitted or top-dose-only effect, or another doubt; inactive = no such curve, though single readings can be large; an effect the other way counts as inactive or inconclusive.
SMILES,IkB sig inh,p53ts 32C kill,p53ts 39C tox,Peg3 imprint,IMPase cell inh,Luciferase inh
Cc1nc(-c2ccc(NC(=O)C3CCCCC3)cc2)cs1,x,x,x,x,1,x
CCCOc1ccc(-c2nc3ccccc3c(=O)o2)cc1,63%,10µM*,5µM*,-46%[10.9 µM],3,x
CCc1ccc(-c2nc(CN3CCC(C(=O)NCCN(CC)c4ccccc4)CC3)c(C)o2)cc1,1%,-1%,-4%,u,4,-2%
Cc1ccc(C(=O)Nc2nc3ccc(S(C)(=O)=O)cc3s2)s1,-2%,10µM*,13µM*,-71%,-2,3.2µM*
CC(C)(C)c1ccc(Cn2nnc3c(=O)[nH]c(C4CCCN(C(=O)Cc5cccs5)C4)nc32)cc1 (stereo unspecified),u,29%,25%,-12%,-4,-1%
CN(C)c1ccc(-c2nccc(NCc3cccs3)n2)cc1,13%[11.4 µM],7.9µM*,5µM*,-32%,x,0.5µM*
O=C(Nc1ccc(-c2nc3cccnc3s2)cc1)c1ccco1,u,u,u,8%,0,3.2µM*
O=C(O)c1cc(S(=O)(=O)Nc2cccc(Cl)c2)ccc1O,x,-2%,-11%,x,x,x
c1cnc2c(c1)ccc1cccnc12,1%[11.4 µM],u,3.2µM*,-54%,-4,0%[11.4 µM]
NC(=O)c1ncn([C@@H]2O[C@@H](CO)[C@@H](O)[C@H]2O)n1,8%,x,x,x,x,-1%
CCN(CC)c1ccc2c(c1)oc(=O)c1c(Cl)cc(=O)oc12,u,13µM*,13µM*,-30%,-8,-2%
COc1ccc(-n2cc(-c3ccc4c(c3)OCO4)n(CC(=O)Nc3cccc(C)c3C)c2=O)c(OC)c1,u,-20%,-28%,2%[10.9 µM],9,x
CNC1=CN(O)C(c2ccccc2)=c2cc(Cl)ccc2=N1,x,x,x,-6%,x,x
c1ccc(-c2cc(-c3nc(-c4ccccn4)no3)c3ccccc3n2)cc1,2%,-28%,-19%,-9%,x,-5%
CCc1ccc(C(=O)c2cn(CC(=O)Nc3ccc4c(c3)OCO4)c3ccc(CC)cc3c2=O)cc1,0%,u,13µM*,-27%[10.9 µM],x,x
CN(CCCNC(=O)c1cc2c(Cl)nc3ccccc3c2s1)Cc1ccccc1,u,3%,u,-8%[10.9 µM],x,x
CCCN(CCC)c1ncnc2c1cnn2-c1ccc(OC)cc1,-2%,u,u,-25%,13,16µM*
O=C(Cc1ccccc1)Nc1cccc(-c2nc3cccnc3s2)c1,2%,9%,10%,13%[10.9 µM],x,x
c1ccc(-c2noc(-c3ccc4ccccc4c3)n2)cc1,u,u,u,-36%,-2,1.3µM*
COc1cccc(Cn2c(=O)c(-c3ccc(Cl)cc3)nc3cnc(N4CCNCC4)nc32)c1,-6%[11.4 µM],13µM*,u,-44%,x,-1%[11.4 µM]
O=c1/c(=C/c2ccc(O)cc2)sc2n1CCCN=2,x,x,x,x,-16,x
C/C(CCN1CCCCc2nc(C)c(C)cc21)=N\OC[C@@H](C)[C@H](OCc1ccccc1)C(C)C,x,1%[9.22 µM],2%[9.22 µM],x,x,1%[11.4 µM]
C[C@H]1[C@H](C)CC[C@]2(C(=O)O)CC[C@]3(C)C(=CC[C@H]4[C@]3(C)C[C@@H](O)C3[C@](C)(CO)[C@H](O)[C@@H](O)C[C@]34C)[C@H]12 (stereo partly specified),x,x,x,-3%[10.9 µM],x,x
CO/N=C(/C)CCC(=O)OC[C@@H]1O[C@H](c2ccccc2)C=C[C@@H]1Oc1ccc(OC)cc1,x,-5%[9.22 µM],3%[9.22 µM],x,x,0%[11.4 µM]
O=C(Nc1nc2ccccc2[nH]1)c1ccc(F)cc1,u,3.2µM*,2µM*,-90%,-1,3.2µM*
SMILES,IkB sig inh,p53ts 32C kill,p53ts 39C tox,Peg3 imprint,IMPase cell inh,Luciferase inh
Cc1sc(NC(=O)c2cccs2)nc1-c1ccccc1,x,x,x,x,9,x
O=C(NCc1ccc(Cl)cc1)c1cnc2sc(N3CCCC3)nn2c1=O,1%,3%,-21%,-13%[10.9 µM],x,x
C=CCn1c(-c2cccs2)nc2ccccc21,1%,-11%,-4%,-21%,-18,-5%
Cc1nn(-c2nc3ccccc3s2)c(C)c1Oc1ccccc1O,u,13µM*,u,-19%,14,u
COc1ccccc1-c1nnc(NC(=O)c2ccc(S(=O)(=O)N(C)C)cc2)o1,6%,-30%,u,-25%,-8,-4%
Cc1ccc2nc(NC(=O)c3cccs3)sc2c1,u,u,7.9µM*,x,-13,2µM*
CCCc1c(OCC(O)COc2ccc3c(=O)cc(C(=O)O)oc3c2CCC)ccc(C(C)=O)c1O (stereo unspecified),x,x,x,-17%,x,x
COCCn1c(=O)c(CCc2ccccc2)nc2cnc(N3CCOCC3)nc21,-2%[11.4 µM],-4%,-5%,4µM*,x,-6%[11.4 µM]
NC(=O)c1ccccc1N/C=C/C(=O)c1ccc(F)cc1,x,x,x,x,-1,x
CCOc1cc(C(=O)Nc2ccc(-c3nnc4n3CCCCC4)cc2)cc(OCC)c1OCC,x,-1%,x,x,x,x
COc1ccccc1NC(=O)C(=O)Nc1ccccn1,x,x,x,x,1,x
O=C(Nc1ccc(-c2cn3ccsc3n2)cc1)C1CC1,0%,6.3µM*,5µM*,-38%,1,6.3µM*
Cc1ccccc1CNC(=O)CN1CCSc2ccccc21,u,-4%,u,-13%[10.9 µM],x,x
Cc1cc(NCCCn2ccnc2)n2nc(C)c(-c3ccccc3)c2n1,x,x,x,x,3,x
CC(=O)Nc1ccc(C2C(C)CCC3C(=O)N4C(CCC(C)[C@@H]4c4ccc(NC(C)=O)cc4)C(=O)N32)cc1 (stereo partly specified),x,1%[9.22 µM],17%[9.22 µM],x,x,x
COc1cc(-c2nc(-c3ccccn3)no2)cc(OC)c1OC,u,-24%,-21%,-23%,-9,-25%
CC(C)Cc1cc(C(=O)Nc2sc3c(c2C#N)CCCC3)no1,7%,-4%,-10%,-6%,-3,1%
O=C1c2oc3ccccc3c(=O)c2C(c2cccnc2)N1Cc1ccco1 (stereo unspecified),4%,-25%,-22%,-25%,-2,3.2µM*
COc1c(O)c(O)cc2c1oc1c3ccccc3oc(=O)c21,x,u,-11%,-15%,x,x
